Data on 89 compounds can be found in PubChem BioAssay AID463173 (ICCB-Longwood Screening Facility, Harvard Medical School, 2010).

Structures are written as SMILES. In all, about 52,000 compounds went through this assay and about 4,300 (8.3%) were called active. No stated cut-off is given here; in the data, active means survival mostly below about 52% (no sharp cut-off); inactive means mostly above about 56%. Only a selection was taken, and actives are over-represented in it overall.

For this test, the system named is DeltatarO mutant. Nature of the test: growth inhibition of S. aureus wild type versus tarO mutant, primary screen, teichoic acid synthesis inhibitors, RN4220, OD600 (AID 463173). The settings on record: OD600, 18 h, hits give low values, screened at 18.75 µg/mL (by protocol).
In the case of `Cc1cccc(-c2nc(CCNC(=O)c3ccc(Br)o3)cs2)c1`, the survival is 89% (inactive).
As for `O=C(CCc1cn(Cc2ccccc2Cl)c2ccccc12)NC1CCCCC1`, the survival is 71% (inactive).
To `CCOc1ccc(NC(=O)CCC(=O)N2CCSc3ccccc32)cc1` belongs 75% (inactive).
To `CCOc1ccccc1C1C(C(=O)Nc2ccccc2OC)=C(C)Nc2nc3ccccc3n21` (centres undefined) belongs 59% (active).
`N#CC1=C(N)Oc2c(c(=O)oc3ccccc23)C12C(=O)Nc1ccccc12` (centres undefined): the survival was 102% (inactive).
As for `CC(C)(C)C1CCc2nc(NC(=O)Cc3ccccc3)sc2C1` (centres undefined), the survival is 19% (active).
For the compound `Cc1c(C(=O)N2CCCCC2)c(S(=O)(=O)NCc2ccc(N(C)C)cc2)c(C)n1C`, the survival was 120% (inactive).
As for `Cc1ccc(-c2nnc(Nc3cccc(Cl)c3)c3ccccc23)cc1S(=O)(=O)N1CCCCC1`, the survival is 65% (inactive).
Then `CCOCCc1nnc(NC(=O)C(=O)c2cc(C)n(-c3cccc(C)c3)c2C)s1`, with 65% (inactive); and `Cc1cccc(N2CCN(C(=O)CCNS(=O)(=O)c3ccc4c(c3)CCN4C(=O)C3CC3)CC2)c1C`, with 73% (inactive).
As for `COc1ccc(NC(=O)Cn2cnc3sc(C)c(S(=O)(=O)N4CCN(C)CC4)c3c2=O)cc1OC`, the survival was 167% (inactive).
On to `O=C(NCCCc1nc2ccccc2n1Cc1ccc(Cl)cc1)C1CCCCC1`, for which the survival was 64% (inactive).
Regarding `O=C(Nc1ccc(-c2nc3cc(NC(=O)c4ccc(Cl)cc4)ccc3o2)cc1)c1ccc(Cl)cc1`, the survival is 88% (inactive).
As to `COc1ccc(NC(=O)C(CC(C)C)NS(=O)(=O)c2ccc3c(c2)oc(=O)n3C)cc1Cl` (centres undefined), the survival is 127% (inactive).
To `Oc1ccc(-c2cccc(-c3ccc(O)cc3)c2)cc1` belongs 27% (active); to `Cc1ccc(S(=O)(=O)NCc2nc3cccnc3n2Cc2ccccc2Cl)c(C)c1`, 89% (inactive); to `Cc1ccc2c(c1)c(=O)c1ccccc1n2CCCC(=O)Nc1ccc(Cl)c(Cl)c1`, 45% (active).
Then `COc1ccc(NC(=O)CSc2nc3c(oc4ccccc43)c(=O)n2-c2ccc(C)c(C)c2)cc1`, with 82% (inactive).
Then `CCOC(=O)c1c(-c2ccccc2)oc2ccc(NS(=O)(=O)c3ccc(OC)cc3)cc12`, with 60% (inactive); and `Cc1ccc(-n2ncc3c(N(CC(C)C)CC(C)C)ncnc32)c(C)c1`, with 78% (inactive).
As to `CCOc1cccc2cc(-c3nc4sc(C(=O)Nc5ccc(C)cc5)c(C)c4c(=O)[nH]3)c(=O)oc12`, the survival is 51% (inactive).
Then `N#C/C(=C\c1cn(CC(=O)N2CCCC2)c2ccccc12)C(=O)NCc1ccc2c(c1)OCO2`, with 66% (inactive); and `CCOC(=O)c1ccc(NC(=O)CSc2cc(-c3ccccc3)nc(C)n2)cc1`, with 40% (active).
As for `CCC(C)NC(=O)CSc1nc2cc3c(cc2c(=O)n1CCCCCC(=O)NCc1ccc(OC)cc1)OCO3` (centres undefined), the survival was 76% (inactive).
Then `CC(C)c1nn2c(=O)cc(COC(=O)c3ccccc3Cl)nc2s1`, with 88% (inactive).
To `Cc1ccc2c(c1)-c1c(cnn1CC(=O)N1CCN(c3cc(Cl)ccc3C)CC1)CO2` belongs 49% (inactive); to `Cc1ccc(C(=O)Nc2cccc(OCc3cc(=O)n4c5c(sc4n3)CCCC5)c2)cc1`, 118% (inactive); to `Cc1cc(C)cc(N(C)S(=O)(=O)c2nnc(NC(=O)COc3ccc(C)c(C)c3)s2)c1`, 30% (active).
To `CCCCNC(=O)c1[nH]c2ccccc2c1Sc1ccc(C)cc1` belongs 75% (inactive); to `CC(=O)c1ccc(NS(=O)(=O)c2cnc(N)nc2)cc1`, 6% (active); to `COc1ccc2oc(=O)c(C(=O)NCCc3c(C)[nH]c4c(Cl)cccc34)cc2c1`, 62% (inactive).
On to `O=C(CSc1nc(-c2ccccc2)no1)N1CCN(c2ccccc2)CC1`, for which the survival is 99% (inactive).
For the compound `Cc1ccc(C(=O)CC2(O)C(=O)N(Cc3ccccc3)c3ccccc32)c(C)c1` (centres undefined), the survival was 41% (active).
Then `O=C(NCC(c1cccnc1)N1CCc2ccccc21)c1ccc(F)cc1` (centres undefined), with 100% (inactive).
With `CC(Sc1nccn1C)C(=O)Nc1ccccc1C#N` (centres undefined), the survival is 85% (inactive).
Then `CCOC(=O)c1sc(N2N=C(C)CC2=O)nc1C`, with 76% (inactive); and `O=C(NCCCN1CCOCC1)C1CC(c2ccccc2O)=NO1` (centres undefined), with 97% (inactive).
Turning to `Cc1ccc(NC(=O)c2ccc(Cl)cc2Cl)c(C(=O)c2ccccc2)c1`, the survival is -1% (active).
Then `Cc1ccc(NCc2nc3ccccc3n2CCOc2ccccc2)cc1`, with 3% (active); and `COc1cccc(N2CCN(C(=O)CCn3nc(C)c(S(=O)(=O)N4CCCC4)c3C)CC2)c1`, with 92% (inactive); and `CCC1CN(C(=O)NCc2cccc(OC)c2)c2ccccc2O1` (centres undefined), with 62% (inactive).
To `COc1ccc(N2CCN(S(=O)(=O)c3ccc(C4CCCCC4)cc3)CC2)cc1` belongs 79% (inactive); to `CCc1cccc(NC(=O)CN2c3ccccc3S(=O)(=O)c3ccccc32)c1`, 72% (inactive); to `CCc1ccc2ncc3c(-c4ccc(C)cc4)nn(CC(=O)Nc4ccc(C)cc4)c3c2c1`, 55% (inactive).
To `COC(=O)c1cc(Nc2nc3ccccc3nc2NS(=O)(=O)c2ccc(C)cc2)ccc1Cl` belongs 29% (active).
Regarding `Cc1ccc(Cn2c(C(C)NC(=O)c3ccccc3)nc3ccccc32)cc1` (centres undefined), the survival was 90% (inactive).
`Cc1ccc(S(=O)(=O)c2cn(CC(=O)Nc3ccc(C)c(Cl)c3)c3ccc(C)cc3c2=O)cc1`: the survival was 96% (inactive).
With `Cc1ccc(N2CC(c3nc4ccccc4n3CCC3CCCCC3)CC2=O)cc1` (centres undefined), the survival was 64% (inactive).
Then `CC1=C(C(=O)Nc2cccc(C(F)(F)F)c2)C2(CCCCC2)OC1=O`, with 95% (inactive).
Then `COc1ccc(OCC(=O)Nc2cc(-c3nc4ccccc4o3)ccc2Cl)cc1`, with 70% (inactive); and `CCn1cc(S(=O)(=O)c2cccc(C)c2)c(=O)c2cc(F)c(N3CCCCC3C)cc21` (centres undefined), with 83% (inactive); and `CCOC(=O)c1ccc(NC(=O)CSc2nc3cc4ccccc4cc3[nH]2)cc1`, with 65% (inactive).
Then `COc1ccc(-c2nc3ccccc3o2)cc1NC(=O)COc1ccc(C(C)(C)C)cc1`, with 4% (active).
For `Cc1ccccc1CN1c2ccccc2-c2nc(SCC(=O)NCc3ccccc3)ncc2S1(=O)=O`, the survival was 20% (active).
Then `CCN(CC)c1ccc2cc(C(=O)Nc3ccc(NC(C)=O)cc3)c(=O)oc2c1`, with 94% (inactive); and `Cc1cc(Nc2ccc(C)c(Cl)c2)n2nc(Cc3ccccc3)nc2n1`, with 31% (active).
For `CCOc1ccc(C2C(C(=O)OC)=C(C)NC3=C2C(=O)c2ccccc23)cc1OC` (centres undefined), the survival is 48% (inactive).
To `COc1ccc(C2=C(Nc3ccc(C)cc3C)c3ccccc3C2=O)cc1` belongs 71% (inactive); to `COc1cccc(NC(=O)C(Cc2ccccc2)NS(=O)(=O)c2ccc3c(c2)c(=O)n(C)c(=O)n3C)c1` (centres undefined), 79% (inactive).
To `Cn1c(=O)c2c(nc(N3CCOCC3)n2Cc2cccc(Br)c2)n(C)c1=O` belongs 80% (inactive); to `Cc1cc(C(=O)NCc2ccc(C(=O)O)o2)c(C)o1`, 58% (active).
Then `Cn1cnc(S(=O)(=O)N2CCC(C(=O)NCc3ccccc3Cl)CC2)c1`, with 118% (inactive); and `COc1cc(OC)c(OC)cc1CN1CCc2nc(N3CCN(c4ccccc4F)CC3)ncc2C1`, with 72% (inactive).
For `COc1ccc(C2=NN(CC(=O)NCCCN(C)c3ccccc3)C(=O)CC2)cc1`, the survival is 116% (inactive).
Then `CCOC(=O)c1ccccc1NC(=O)CSc1nnc(CC)n2c1cc1occc12`, with 63% (inactive).
To `CCOC(=O)c1ccc(NC(=O)CC2C(=O)N(c3ccc(F)cc3)C(=O)N2Cc2cccnc2)cc1` (centres undefined) belongs 95% (inactive).
To `Cc1ccc(C)c(C(=O)CSc2nc(-c3ccccc3)nc3c2CCCC3)c1` belongs 2% (active); to `Cc1ccc(C2C=C(c3ccc(Cl)cc3)Nc3nc(NS(=O)(=O)c4ccccc4)nn32)cc1` (centres undefined), 62% (inactive); to `CCCCCOC(=O)CSc1ncnc2c1sc1nc(N3CCOCC3)c3c(c12)CCCC3`, 71% (inactive).
Take `Cc1oc2c(cc(NS(=O)(=O)c3ccc(C(C)C)cc3)c3ccccc32)c1C(=O)OCc1ccccc1`: the survival was 81% (inactive).
Then `COc1nc(-c2ccc(C)cc2)ccc1-c1noc(-c2ccc(C(C)(C)C)cc2)n1`, with 47% (inactive); and `COc1ccc(-c2cc(C(F)(F)F)n3nc(C(=O)O)c(Cl)c3n2)cc1OC`, with 70% (inactive); and `CC(=O)N1CCC(N(Cc2ccc(C)o2)C(=O)Nc2ccc(C)cc2)CC1`, with 96% (inactive).
`COc1ccc2oc(=O)c(C(=O)NCCc3c(C)[nH]c4ccc(Br)cc34)cc2c1`: the survival is 45% (inactive).
As for `CCc1c(C)sc2c1CCN(C(=O)Nc1cc(OC)c(OC)c(OC)c1)C2c1ccccc1` (centres undefined), the survival is 25% (active).
For `CC(=O)c1ccc(N2CCN(C(=O)c3ccc(Cn4c(=O)[nH]c5ccccc5c4=O)cc3)CC2)cc1`, the survival is 100% (inactive).
As for `O=c1c(S(=O)(=O)c2ccccc2)cn(Cc2ccccc2)c2cc(N3CCOCC3)c(F)cc12`, the survival was 85% (inactive).
To `CC(=O)c1ccc(NC(=O)CC2Oc3ccc(C)cc3NC2=O)cc1` (centres undefined) belongs 85% (inactive); to `CC(C)(C)C(=O)CSc1nnc(-c2ccccc2)o1`, 85% (inactive); to `CCCCN(CCCNC(=O)c1c(C)oc2nc[nH]c(=O)c12)Cc1ccccc1`, 53% (active).
With `CCC(=O)N1CCc2cc(S(=O)(=O)NC(CC(C)C)C(=O)NCc3ccc(F)cc3)ccc21` (centres undefined), the survival was 80% (inactive).
To `CCOc1cc(CNC(=O)CN2CCSc3ccccc32)cc(OCC)c1OCC` belongs 85% (inactive); to `Cc1ccsc1CN(C(=O)COc1ccc(Br)cc1)C1CCS(=O)(=O)C1` (centres undefined), 73% (inactive); to `NC(=O)c1ccccc1NC(=O)CN1c2ccccc2S(=O)(=O)c2ccccc21`, 92% (inactive).
In the case of `CCCNC(=O)C1CCC(Cn2c(=O)c3sccc3n(CC(=O)N3CCCC3)c2=O)CC1` (centres undefined), the survival is 67% (inactive).
To `CCCN(CCC)c1nn2c(=O)c(C(=O)NCc3cccc(OC)c3)cnc2s1` belongs 84% (inactive); to `COc1ccc(-c2cc3nc(-c4ccc(Br)cc4)cc(C(F)(F)F)n3n2)cc1`, 51% (inactive); to `Cc1cc(C)cc(NC(c2cccc(Cl)c2)c2nnc(-c3ccccc3)o2)c1` (centres undefined), 92% (inactive).
Then `Cc1ccc2nc(Cl)c3cc(C(=O)N(C)C4CCCCC4)sc3c2c1`, with 46% (inactive).
